In the supplement of paper PMC3334620:
In all, about 33,000 sequences were measured (“E-score (-0.5 to 0.5)”: median about -0.0014, highest 2% from about 0.25 on). The full list was thinned out, with the highest values kept by preference.

What follows are sequences tested against T1, Cad1 (UniProt P24813) (assay: PBM E-score (8-mer binding enrichment) (E-score (-0.5 to 0.5)); higher = stronger / more preferred TF binding). Settings: protein concentration: 100 nM; construct: GST-full length.
T1 sequence: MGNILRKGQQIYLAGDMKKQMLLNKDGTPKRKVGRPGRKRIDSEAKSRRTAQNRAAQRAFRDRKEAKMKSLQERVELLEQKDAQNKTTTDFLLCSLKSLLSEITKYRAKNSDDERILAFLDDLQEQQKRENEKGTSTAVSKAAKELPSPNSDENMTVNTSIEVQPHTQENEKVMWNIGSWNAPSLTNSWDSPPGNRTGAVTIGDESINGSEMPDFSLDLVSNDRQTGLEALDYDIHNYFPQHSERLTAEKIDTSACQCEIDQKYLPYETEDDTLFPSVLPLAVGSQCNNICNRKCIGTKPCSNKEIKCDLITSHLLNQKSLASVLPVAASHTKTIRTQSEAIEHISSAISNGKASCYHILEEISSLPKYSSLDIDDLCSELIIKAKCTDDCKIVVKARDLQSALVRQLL
Summary of the method: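 Universal all-10-mer Agilent arrays, double-stranded by primer extension on fresh or once-stripped slides, were probed with about 100-200 nM GST-tagged yeast transcription factors made by PURExpress. Fluorescent anti-GST detected bound protein, and masliner normalised the scans. E-scores from the Universal PBM Analysis Suite were given to each ungapped eight-base word pooled with its reverse complement.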

Sequence	PBM E-score
CGTAATCC	0.191
ACGGCGTA	0.0105
TAGTAACA	0.255
GCTTAGTA	0.344
CAATTTTC	0.125
TGACCACA	-0.0368
AGAAGGCT	-0.299
AACCAGTA	0.157
AGTAATTA	0.283
TGTGTTAA	0.19
AGAAAATC	-0.0518
GTATCTGA	0.0184
CGGAGGTA	-0.0635
CTGGAGGA	-0.121
AATATAAG	0.297
CGAAAATA	0.163
CACACAGC	0.107
GGTCGCGA	0.273
TACAAATA	0.185
CGCGCTAA	0.256
CCCGTTCG	0.016
AAGCCTCG	-0.00547
CTAAATTA	0.2
GTAATCAC	0.229
TATGTGGA	0.146

Sequence	PBM E-score
CTCGAAGC	0.00892
CCGCCCTA	-0.00222
ATTTGCAA	0.277
GTTACCAA	0.0957
ATATTACG	0.24
GTCAGCAC	0.261
ACTGTCGA	0.0753
ATAGTTCA	0.0339
GCGCGCGC	0.417
GCTCAGAC	-0.0381
ATTTTTAC	0.0299
ACGGATAG	0.0118
GGTAAACA	0.124
CGGAACAC	0.235
AGCTATTA	0.0722
ACCTAATA	0.137
ACAGAAAA	0.281
AGCATATC	0.025
GCAACGAA	0.275
CACCTAGA	-0.156
GATAATCA	0.169
ATTAATTC	0.304
AACCCTCG	-0.0276
CGGCTTTA	-0.151
ATGTAAGC	0.305

Sequence	PBM E-score
ACTTCCAC	0.00186
ACGGATAT	0.254
ACGATCGT	-0.0266
ACAAACAA	0.176
AGCTGACA	0.192
CCTTGGGA	-0.00782
ACCAAGGC	-0.0921
ACTGACTA	0.116
AACGGGAA	0.00234
AATGGACT	0.0697
AATCTGGC	-0.102
TATACTGA	0.288
AACAAATA	0.186
ACGCATTG	-0.0523
CAGCGGGC	0.00044
CGTAACCC	-0.0539
TGACATAA	0.266
CAGTCTGA	0.0314
TAACACTA	0.265
AGATGAAA	0.02
AACGGATA	0.252
CCTAGGCA	-0.0995
CCGCTGTC	0.00182
AACACGTG	0.217
GTTAGTTA	0.155

Sequence	PBM E-score
AGAGCTTC	-0.181
CATATTCG	0.129
CGCCGGCC	-0.124
GTACGTGA	0.0217
ATAATTCG	0.168
CCAGTCTC	-0.286
ATATCGCG	0.267
TCTTATCA	0.267
TTCAAAAA	-0.0855
CACTAGTA	0.0511
CCGCGAAA	0.0147
AGTAAACT	0.105
GTTATTAA	0.291
AGAGTATC	-0.0123
ATGCGCAA	0.107
CACTGGCG	-0.0107
GCGGGTCC	-0.207
ATGTAATC	0.168
GAAATTCA	0.169
GGCGCTTA	-0.0696
AACGCGCG	0.282
AAACAATA	0.251
AAACTTAC	0.0226
ATTTCCGA	0.0803
ACAGCACG	-0.0152

Sequence	PBM E-score
CGAAAATC	0.259
TTAGATAA	0.105
AACTAATC	0.179
AGAACAGC	0.00791
CACAGTAG	-0.0343
TAACAATA	0.165
ATTTGGAG	-0.204
ATACTCTG	0.0457
TGTATTAA	-0.00939
GAACGGAA	-0.0319
ACAAATGC	0.255
TACATGTA	0.27
CATCCTCG	0.0642
CGCGTTAC	0.139
ATAATCCC	-0.033
CACGAGCC	-0.209
GCTTATTA	0.369
AATCATGA	0.317
CATATTTA	0.232
AAGTCTGG	0.105
CACCGACA	-0.0582
AACTCCGT	0.0805
TAATCGGA	0.152
CACTGTAA	0.00669
ACTAATCT	0.135

Sequence	PBM E-score
CTGACAAA	0.444
GGAGATCA	-0.0337
CTTGGTAA	0.0981
CAACCGTG	0.00095
ATGATTAC	0.192
CGCTGACC	0.117
GAGGTCGA	-0.153
AACCTTGA	0.0727
CTCTCTTC	-0.215
CCTCCATA	-0.254
ATAATCCG	0.119
ATGCATCG	0.114
AAATATGC	0.069
GACACTGC	-0.0407
GACACAGC	0.0664
GCTTCACA	-0.0729
GCCCTAAA	-0.269
AAACGATA	0.128
CTAGAGAC	-0.243
CCCACGGA	-0.117
GATTGCAA	0.117
CTCTAGTC	-0.388
TCGCGAAA	0.168
CAGATGCC	-0.141
TGTACCAA	-0.0377

Sequence	PBM E-score
GGTGTTAA	0.0749
AATCTCAT	0.0796
GCTAATTA	0.306
GCTTACGA	0.258
AATCCCAG	0.0625
TCTAAAAA	-0.0235
ACTGCATC	-0.00501
CCAACTAG	0.0684
CCCTAAAA	-0.228
TGCTGAAA	-0.0176
ACTCGACT	-0.153
TACAACTA	0.0174
CCGGACTC	0.281
AAGTTGGC	-0.125
ACTATTAC	0.149
GTTGCAGA	-0.0187
ATGCGCAT	0.334
AGCGCTAT	0.278
AGAATACA	0.0745
CACGGAAG	-0.00842
AGGATCTA	-0.266
CATCGATG	0.169
GAGAGAAA	0.14
CAACTAGG	0.079
TAATTTGA	0.106

Sequence	PBM E-score
ATGGCCAA	-0.046
ACGCGCGA	0.139
CACACTTC	0.0239
GTGCATCA	0.128
CACAGTAA	0.291
AACTAATA	0.351
ATAACGGA	0.155
AAGTAAGA	-0.215
GATTAAAC	0.0432
ATGTTTTC	0.268
CGAGCTTC	0.258
GTACGCAA	0.0953
GTAATTAA	0.218
ACTGCTTA	0.132
ACGCCCAT	-0.0524
AGTCGACA	0.22
AGTTCATG	0.265
AGGACCCA	-0.22
GCAATACC	-0.0457
ACTGACCA	-0.105
CCCAGCGG	-0.264
GGACTTGA	-0.232
ATTGTCAA	0.084
CGCGCGCA	0.242
GCGGAAGC	0.0712

Sequence	PBM E-score
AACTAAAA	0.133
GCCTGAGA	-0.169
GTCAGCAA	0.295
TATCGCGA	0.259
TCGCAGAA	-0.192
CACATAAG	0.00562
ATTAATGG	0.239
AGAGCCAG	-0.239
CCCAAGAG	-0.132
ATACATAT	0.286
CTGAGGCC	-0.0469
CCTCGCGA	0.121
TCGGGGAA	0.0236
CTTTACTA	0.213
ATAATACA	0.263
CTATTAGA	-0.057
CAGCATAA	0.169
CGATCCCA	-0.0615
ACGCTGTC	-0.187
GTCCGTTA	0.199
CCATTCTC	-0.114
CATAAACC	-0.0325
ACGGAAAA	0.24
AATTGATC	-0.0161
AGTATCGG	0.0469

Sequence	PBM E-score
ACATTCCG	0.05
TAGCGCCA	0.0297
CTTTAGTA	0.174
GTATGATA	0.23
CCGCGCAA	0.0795
AGCGTAAA	0.0495
ACCAGATG	-0.0464
AAAATTAT	0.285
AAAGGACT	-0.224
TCCAAGAA	-0.0134
CTGATTAA	0.362
AATCGACA	0.304
GATGCAGA	0.146
GGCGACAC	0.0142
AGCGCCAA	-0.0679
CGATCACG	0.273
GATGACTA	0.172
AGCCGGCG	0.0742
GTTTGAAA	0.113
GCTTACAA	0.308
AAAGGACA	-0.0819
AATTAAGA	0.104
CGCGGATA	0.258
GCTTTGCC	-0.183
CGGGTGAC	-0.0446

Sequence	PBM E-score
ACACAGCG	0.251
CCTAATTC	-0.115
ACGCATGA	0.0155
CAACGTTG	0.263
CGCAATCC	0.248
AGACCACA	-0.0838
CATAAATA	0.171
ACAGCTGG	0.0155
ACGCGTAA	0.176
ACGCTAGC	-0.0932
CACTGGCA	-0.0733
ACTGACAA	0.264
GATAGTAA	0.156
ATTGCTAA	0.256
CAATATAC	0.0244
TATATGGA	-0.0332
CTTATAAA	0.275
AGAGCGTG	-0.0848
CCTTAGTA	0.0752
TCACGTGA	0.125
GGCGCTGA	-0.0921
TCTTAGCA	-0.0984
ACCTCTTA	0.153
CTGAAGTC	-0.0337
AAGTTGGG	-0.0322

Sequence	PBM E-score
AAATAATA	0.248
AACAATAA	0.211
CTTGCTAA	-0.13
CGATCACA	0.204
CAGTTGGG	-0.0373
GTTATATA	0.232
CCGGGGAC	-0.235
AACCCCTC	-0.319
CCTGACTC	-0.139
GACTAATC	0.362
ATAATCGA	0.146
ACAATTAC	0.119
TCACAGGA	-0.0436
AGCGGATA	-0.0234
ATACTTGC	0.0566
AGCAGCGG	-0.0904
CGAACTGA	-0.17
CAAAAGAC	-0.00184
AGGCTGTA	-0.0168
GAGCATCC	-0.169
GAATAACA	0.252
ACTATTGG	0.025
TCGACAAA	0.195
CTTATTAC	0.218
GAGGTGGC	-0.149

Sequence	PBM E-score
AATTACAT	0.354
CTATTAAA	0.00283
ACCAATAT	0.306
ATTTTTAG	0.0211
GACATTAA	0.124
TCAGAGAA	-0.0244
AAGTGGCA	-0.0104
AACCGCGT	0.122
ACTAATGG	0.209
ACTCTAAG	-0.094
AAATTAGG	0.13
ACGCATTA	0.145
CTATACTA	0.0535
ACAATTAT	0.267
ACACGAAG	0.0492
AATTTGTC	0.31
AGCGATCG	0.216
ACGGAAAT	0.288
CTTAATAA	0.383
AAATTACT	0.314
TGTTATAA	0.253
AATACTCC	-0.123
CGATTGTC	0.174
CTGCTGTC	-0.0811
CATTGAGA	-0.109

Sequence	PBM E-score
CGGGTTTC	0.179
ATGCCGTC	-0.0686
GACGAAAC	0.144
AAAATAAA	0.128
ATTATATA	0.306
GAATATTA	0.227
CCGCATTA	0.172
GATTAACA	0.163
AGCGCGAA	0.21
CCTATTAC	-0.0089
ATCGCGCC	0.143
TGCAGAAA	0.114
CCAATTAG	0.223
ACTACCGG	-0.231
ATTATTTC	0.2
CTCTGGGA	-0.252
CAGTTACA	-0.00475
CGTAAACA	0.256
TCCTCAAA	-0.166
AGTTATAA	-0.037
CCTGACTA	0.351
CCCAAGAA	0.0477
AACGACCT	-0.0376
